# Screening results as filed in PubChem BioAssay.
# This is a sample that favours compounds with a hit; in the whole collection about 2.3% have one here.
# Calb FLC: C. albicans growth modulation with fluconazole; C. albicans CaCi-2 (fluconazole-resistant clinical isolate) + fluconazole, Alamar Blue growth, 48 h; growth inhibition, % (test concentration not listed); hit rate 0.57% among 300,000; AID 1979;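 active = growth inhibition above about 58% in most replicates, limit read from the data, passing the limit was not always enough; inconclusive = exactly half the replicates above a set limit; inactive = most replicates below a set limit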;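 note: all wells also contain fluconazole at 8 µg/ml as a sub-toxic cotreatment; 0% = median of DMSO wells and 100% = median of geldanamycin control wells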
# IDE cell inh: cellular human IDE inhibition; inhibition, % at 5.59 µM; P14735; HEK cells, FAbetaB cleavage, fluorescence polarization; hit rate 0.41% among 320,000;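 active = percent inhibition above the average of all tested compounds plus 3 SD, set per screening campaign, cut at about 16% in these data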;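 note: IDE supplied by intact live HEK cells; FP after avidin binding of uncleaved biotin substrate so inhibition keeps polarization high; 0% = DMSO wells and 100% = 60 µM reference IDE inhibitor Ii1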
# IDE act: activators of human insulin-degrading enzyme in cells; P14735; HEK cells, FAbeta-B cleavage, fluorescence polarization; 0% vehicle, 100% cell-free pure enzyme wells; activation, % at 5.96 µM; hit rate 0.073% among 340,000; AID 493087;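 active = activation above the mean of all tested compounds plus 3 SD, set per screening campaign, cut at about 17% in these data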
# TPT1 inh: C. albicans TPT1 enzyme inhibition; recombinant caTPT1, FP RNA substrate dephosphorylation; inhibition, % at 5 µM; AID 1962; hit rate 0.81% among 300,000;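 active = inhibition above the mean of all tested compounds plus 3 SD, set per screening campaign, cut at about 24% in these data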;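 note: plate controls were DMSO alone for no effect and ferristatin control at 100 nM for full effect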
# Rpn11 block: inhibitors of human proteasome Rpn11; AID 588493; hit rate 0.59% among 360,000; inhibition, % at 20 µM; human 26S proteasome, Ub4-pepOG fluorescence polarization; 20S core pre-blocked with epoxomicin;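 active = inhibition at 20 µM, scaled to each plate's controls, above about 33%, limit read from the data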
# Target sequence (O00487 whole entry, looked up): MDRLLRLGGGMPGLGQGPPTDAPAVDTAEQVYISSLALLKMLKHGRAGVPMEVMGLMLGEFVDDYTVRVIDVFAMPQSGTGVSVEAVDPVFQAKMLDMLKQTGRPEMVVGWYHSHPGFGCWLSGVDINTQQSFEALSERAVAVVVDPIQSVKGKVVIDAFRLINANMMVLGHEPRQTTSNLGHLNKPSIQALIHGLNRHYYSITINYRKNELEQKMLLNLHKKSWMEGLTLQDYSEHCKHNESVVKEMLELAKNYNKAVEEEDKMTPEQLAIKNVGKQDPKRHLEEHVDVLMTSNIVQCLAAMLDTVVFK
# Rin1-Abl PPI inh: inhibitors of human Rin1-Abl protein interaction; TR-FRET Rin1/Abl binding, biochemical; inhibition, % at 7.35 µM; hit rate 0.4% among 360,000; AID 588664; in the data active = inhibition above about 5%, passing the limit was not always enough
# caTPT1 confirm: TPT1 (C. albicans) inhibition, confirmation. shares compounds with TPT1 inh. recombinant caTPT1, fluorescence polarization, RNase T1 coupled. inhibition, % at 5 µM. hit rate 74% among 2,400. AID 2149;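 active = inhibition above the primary screen limit, the mean inhibition of all tested compounds plus 3 SD, cut at about 25% in these data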
# RNase T1 counter: counter-screen for TPT1 inhibitors: inhibitors of Aspergillus oryzae RNase T1 | inhibition, % at 5 µM | hit rate 83% among 2,400 | RNase T1 cleavage, fluorescence polarization, 1536-well | AID 2153 | shares compounds with TPT1 inh;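 active = inhibition above the solvent-only control well mean plus 3 SD, limit set per screening run, cut at about 23% in these data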;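 note: plate controls were DMSO wells with enzyme for no effect and wells without RNase T1 for full effect; inhibitors block cleavage so intact labeled substrate keeps polarization high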
# Target sequence (P00651 whole entry, looked up): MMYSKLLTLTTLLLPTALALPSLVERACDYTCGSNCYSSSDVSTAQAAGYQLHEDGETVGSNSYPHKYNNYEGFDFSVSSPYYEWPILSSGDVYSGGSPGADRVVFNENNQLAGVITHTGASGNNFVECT
# * hit, by the source's call; ? = inconclusive; . = no result given; + = active, no number.
SMILES,Calb FLC,IDE cell inh,IDE act,TPT1 inh,Rpn11 block,Rin1-Abl PPI inh,caTPT1 confirm,RNase T1 counter
CC#Cc1cc2c(cc1O)CCC1C2CCC2(C)C(O)CCC12 (configuration not stated),.,.,0,.,1,1,.,.
CCOc1ccc(-c2cc(C(=O)Nc3ccc(F)cc3)[nH]n2)c(C)c1,.,.,.,.,-3,0,.,.
O=C(CSc1nc(-c2ccccc2)nc2c1CCCC2)N1CCOCC1,4,2,4,56*,1,6,28*,30*
O=C(C[n+]1ccccn1)c1ccccc1,-4,2,2,2,18,1,.,.
CN1/C(=C\C=C(/C#N)C(=O)Nc2ccc(Cl)cc2)C(C)(C)c2ccccc21,-2,1,-5,112*,38,-4,36*,52*
CCOC(=O)C1=C(O)CSC1=Nc1ccccc1,-2,3,-1,27*,3,-2,21,27*
N#C/C(=C\c1c(N(Cc2ccccc2)Cc2ccccc2)nc2ccccn2c1=O)C(N)=O,-10,5,-4,0,-6,-3,.,.
Cc1nc2ccccn2c1C(=O)N/N=C/c1ccc([N+](=O)[O-])cc1,29,-5,.,-3,.,.,.,.
N#C/C(=C/c1ccc(N2CCOCC2)o1)c1ccc(Br)cc1,-9,10,-42,+,.,5,171*,159*
c1ccc(OCCNc2ccn3nc(-c4cccs4)cc3n2)cc1,.,.,.,.,6,0,.,.
CC(=O)c1cn(CC(=O)NCc2ccco2)c2ccccc12,-13,3,3,-2,4,0,.,.
CS(=O)(=O)C1=NSC2=NC(=O)/C(=C\c3ccc(OC(=O)c4ccco4)cc3)C(=N)N21,5,-5,.,4,.,.,.,.
Cc1cccc(Oc2ccc(N)cc2)c1,-54,4,5,1,4,3,.,.
O=[N+]([O-])c1ccc(N/N=C/c2c[nH]c3ccccc23)c(S(=O)(=O)Nc2ccc(Cl)cc2)c1,-15,1,1,36*,.,3,107*,108*
O=C(CCCCCNC(=O)N1CCn2c1nc1ccccc12)N[C@H](Cc1ccccc1)C(=O)O,-12,0,2,2,-2,-5,.,.
COc1ccc(Cl)cc1N(CC(=O)N(C)C)S(=O)(=O)c1ccc(C)c([N+](=O)[O-])c1,3,-2,2,1,3,0,.,.
COc1ccc2nc(C)cc(NCc3ccc(F)cc3)c2c1,-1,13,-12,69*,.,-1,82*,85*
C(=C\c1ccccc1)/CN1CCN(C(c2ccnc3ccccc23)c2nnnn2C2CCCC2)CC1 (configuration not stated),.,.,.,.,-4,0,.,.
O=C(Cn1ncc2c3ccccc3n(Cc3cccc(Cl)c3)c2c1=O)NCC1CCCO1 (configuration not stated),-19,5,1,29*,.,2,98*,94*
O=C(COc1ccccc1)c1cn(CC(=O)N2CCOCC2)c2ccccc12,-7,4,-5,27*,14,-2,26*,37*
CCc1ccc2c(CN(C)Cc3ccccc3OC)cc(=O)oc2c1,4,1,3,-1,3,-1,.,.
O=C(c1ccc(CS(=O)Cc2ccccc2Cl)o1)N1CCN(C2CCCCC2)CC1 (configuration not stated),-1,0,1,117*,-7,-3,7,4
Clc1ccc(-n2ncc3c(N4CCCCCC4)ncnc32)cc1,-2,-3,-2,-2,5,2,.,.
CCC1(C)Cc2c(sc(NC(=S)NC(=O)c3ccccc3)c2C#N)CO1 (configuration not stated),-1,2,-7,0,-6,-4,.,.
O=S(=O)(c1ccc(-c2ccon2)s1)N1CCN(c2ccncc2)CC1,8,8,.,44*,.,.,19,26*
SMILES,Calb FLC,IDE cell inh,IDE act,TPT1 inh,Rpn11 block,Rin1-Abl PPI inh,caTPT1 confirm,RNase T1 counter
COc1ccc(/C=C2\SC(=S)N(CCCC(=O)Nc3ccccn3)C2=O)cc1OC,12,2,-3,32*,25,-6,53*,64*
CCN1C=C(Cc2ccc(OC)cc2)C2=C(C1)C(c1ccc(OC)cc1)C(C#N)=C(N)O2 (configuration not stated),-18,2,-5,44*,29,1,27*,35*
Cc1ccccc1-n1c(SCc2c(C)noc2C)nnc1-c1ccncc1,-3,6,4,33*,4,-3,11,16
CC1(C)CNc2cc(N)ccc2S1,-13,1,1,61*,22,-1,32*,43*
COc1c(C)cc(C(O)c2ncc(-c3ccccc3C)[nH]2)cc1C (configuration not stated),.,.,.,.,-5,-1,.,.
O=C(/C=C\c1cccs1)c1c(O)ccc2ccc(=O)oc12,1,0,4,-2,-1,-4,.,.
CCOc1cc(C2Nc3ccccc3NC3=C2C(=O)CC(C)(C)C3)ccc1O (configuration not stated),6,-6,1,0,-3,0,.,.
COc1ccc(-c2ccc(C3C(C#N)=C(N)Oc4n[nH]c(C)c43)o2)cc1 (configuration not stated),-22,1,-3,111*,73*,-5,99*,101*
CC(C)(C(=O)c1cccnc1)c1cccnc1,.,5,3,-1,-2,1,.,.
O=C1CN(CC(=O)Nc2cccc(Cl)c2Cl)c2ccccc2N1,4,-2,5,34*,.,-1,16,24*
Cc1[nH]c2ccccc2c1/C=C(\C#N)C(=O)NCc1ccccc1,1,1,6,31*,14,-1,41*,49*
O=C(COc1ccc(F)cc1)NNC(=O)Cn1ccc(C(F)(F)F)n1,.,2,-3,.,-4,0,.,.
CCC1(CC)NC(=O)N(CC(=O)OCc2nc3cc(C(=O)OC)ccc3c(=O)[nH]2)C1=O,.,-1,4,.,1,-1,.,.
